Laboratory results reported in PubChem BioAssay AID588856 (National Center for Advancing Translational Sciences (NCATS), 2011).
In all, about 410,000 compounds went through this assay and about 3,100 (0.76%) were called active. The sample as a whole holds a higher share of actives than the screen did. A number with no mark means an inactive call. Calls come from the whole dose curve; as a rule, active = well fitted cell-killing curve with a large enough effect; inactive = no such curve, though single readings can be large or run the other way.

Test: qHTS for Inhibitors of TGF-b: Cytotox Counterscreen
Conditions: HepG2 CAGA-GFP viability, ATP luminescence, 18 h; series mostly up to 46.1 µM; activity change, negative = cytotoxicity: at the top concentration
Outline: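 HepG2 CAGA-GFP cells (1000/well, DMEM with 1% FBS) received compound, then TGF-beta at 500 pg/mL final, and were incubated 18 hours at 37 degrees C. Viability was read by CellTiter-Glo luminescence. Media-only wells were set as complete cell-killing and DMSO as no toxicity.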
Potency is the fitted concentration of half-maximal effect.

Row | Compound | activity change, negative = cytotoxicity [%] | Potency
1 | CCc1ccc(OCC(O)CN2CCN(CCO)CC2)cc1 (stereo not drawn) | -4.49 | 
2 | OC(CBr)CN1CCCCC1 (stereo not drawn) | 7.58 | 
3 | CN(C)C1=NC[C@H](Cc2ccccc2)N1CCc1ccc(F)cc1 | -8.32 | 
4 | O=S1(=O)CCC(NC(=S)SCc2ccccc2Br)C1 (stereo not drawn) | -120 | 
5 | Cc1cccc(N2CCN(C(=O)c3cc4c(=O)oc5ccccc5c4s3)CC2C)c1 (stereo not drawn) | -22.6 | 
6 | CCCCC(=O)OC1=CN(Cc2ccccc2)S(=O)(=O)c2ccccc21 | -4.26 | 
7 | CCCCCCCNc1ccc(/C=C/c2ccnc3ccccc23)cc1 | -6.29 | 
8 | CCCn1nc(C(=O)NNC(=O)CCOc2ccccc2OCC)c2ccccc2c1=O | -14.2 | 
9 | CCOCCCNC(=O)c1cn(CC)c2ccc(S(=O)(=O)N3CCc4ccccc4C3)cc2c1=O | -29 | 
10 | Cc1ccc2c(c1)N(C(=O)Nc1ccc(Br)cc1F)CCO2 | -6.53 | 
11 | CCc1ccc(C(CNc2nc(C(F)(F)F)nc3ccccc23)N(C)C)cc1 (stereo not drawn) |  | 20 µM (active)
12 | Cc1ccccc1NCC(=O)N/N=C\c1ccc([N+](=O)[O-])s1 |  | 11.2 µM (active)
13 | CCC(=O)c1ccc(N2CCN(C(=O)c3cc([N+](=O)[O-])ccc3F)CC2)c(F)c1 | -3 | 
14 | Cc1ccc(F)cc1S(=O)(=O)N1CCC(c2nc3ccccc3s2)CC1 | -8.96 | 
15 | CCCCC(=O)N(C)c1c(CC)nc2c(OCc3ccc(Cl)cc3Cl)cccn12 |  | 12.6 µM (active)
16 | CCCN1C(=O)C(O)(CC(=O)c2ccc(CC)cc2)c2cc(Br)ccc21 (stereo not drawn) | -103 | 
17 | Clc1cccc[n+]1CCCC[n+]1ccccc1Cl | -52 | 
18 | COc1cc(NC(=O)c2cc3ccc4cccnc4c3[nH]2)cc(OC)c1OC | -13.7 | 
19 | Cc1nnc(N2CCC(C(=O)Nc3ccc(F)cc3)CC2)c2nn(-c3ccc(Cl)cc3)c(C)c12 |  | 11.2 µM (active)
20 | CCOc1ccc(N(CC)C(=O)C2CCN(S(=O)(=O)c3cccc4nonc34)CC2)cc1 | 0.639 | 
21 | O=C(CSc1cccc2cccnc12)N/N=C/c1cccnc1 |  | 7.08 µM (active)
22 | C=C1CCN(C(CC(C)C)C(=O)NCc2cc(OC)c(OC)c(OC)c2)S(=O)(=O)c2ccccc21 (stereo not drawn) | -4.21 | 
23 | O=C(CSc1nccn1Cc1ccc(F)cc1)NCc1ccccc1 | 2.14 | 
